# Results reported in PubChem BioAssay AID1159580 (chemical genetic matrix, 2015).
# Among all 5,500 compounds or so, about 2,000 (36%) were called active. Inconclusive results (about 18%) are left out. This is one part of the list. A number with no mark means an inactive call. No stated cut-off is given here; in the data, active means normalized growth mostly below about 0.91 (no sharp cut-off); inconclusive means no clear call, values can overlap the other calls; inactive means mostly above about 0.92.
# Experiment: chemical genetic growth profiling, strain panel (AID 1159580);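 further: tested at 20 µM; growth read once vehicle control cultures reached saturation at 30 °C; 1 = growth at the plate median or of vehicle wells; lower values mean less growth of the strain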
# Details: S. cerevisiae deletion strains, growth OD
# [1] = locus YAR019C, strain CDC15, hits give low values
# [2] = locus YBL105C, strain PKC1, hits give low values
# [3] = locus YBR135W, strain CKS1, hits give low values
# [4] = locus YBR136W, strain MEC1, hits give low values
# [5] = locus YBR160W, strain CDC28, hits give low values
# [6] = locus YDL017W, strain CDC7, hits give low values
# [7] = locus YDL028C, strain MPS1, hits give low values
# [8] = locus YDL101C, strain DUN1, hits give low values
# [9] = locus YDL108W, strain KIN28, hits give low values
# [10] = locus YDL132W, strain cdc53, hits give low values
# [11] = locus YDL214C, strain PRR2, hits give low values
# [12] = locus YDR052C, strain DBF4, hits give low values
# [13] = locus YDR054C, strain cdc34, hits give low values
# [14] = locus YDR226W, strain ADK1, hits give low values
# [15] = locus YDR477W, strain SNF1, hits give low values
# [16] = locus YER123W, strain YCK3, hits give low values
# [17] = locus YER133W, strain GLC7, hits give low values
# [18] = locus YFL009W, strain cdc4, hits give low values
# [19] = locus YFL029C, strain CAK1, hits give low values
# [20] = locus YFR003C, strain YPI1, hits give low values
# [21] = locus YFR019W, strain FAB1, hits give low values
# [22] = locus YFR028C, strain CDC14, hits give low values
# [23] = locus YGR040W, strain KSS1, hits give low values
# [24] = locus YGR052W, strain FMP48, hits give low values
# [25] = locus YGR092W, strain DBF2, hits give low values
# [26] = locus YHR030C, strain SLT2, hits give low values
# [27] = locus YHR079C, strain IRE1, hits give low values
# [28] = locus YHR082C, strain KSP1, hits give low values
# [29] = locus YHR205W, strain SCH9, hits give low values
# [30] = locus YIL147C, strain SLN1, hits give low values
# [31] = locus YJL095W, strain BCK1, hits give low values
# [32] = locus YJL128C, strain PBS2, hits give low values
# [33] = locus YJL157C, strain FAR1, hits give low values
# [34] = locus YJR016C, strain ILV3, hits give low values
# [35] = locus YJR066W, strain TOR1 (second series), hits give low values
# [36] = locus YJR066W, strain TOR1, hits give low values
# [37] = locus YKL048C, strain ELM1, hits give low values
# [38] = locus YKL067W, strain YNK1, hits give low values
# [39] = locus YKL101W, strain HSL1, hits give low values
# [40] = locus YKL193C, strain SDS22, hits give low values
# [41] = locus YKL203C, strain TOR2, hits give low values
# [42] = locus YLR113W, strain HOG1, hits give low values
# [43] = locus YLR133W, strain CKI1, hits give low values
# [44] = locus YLR403W, strain SFP1, hits give low values
# [45] = locus YML070W, strain DAK1, hits give low values
# [46] = locus YMR001C, strain CDC5, hits give low values
# [47] = locus YMR205C, strain PFK2 (second series), hits give low values
# [48] = locus YMR277W, strain FCP1, hits give low values
# [49] = locus YNL006W, strain LST8, hits give low values
# [50] = locus YNL020C, strain ARK1, hits give low values
# [51] = locus YNL161W, strain CBK1, hits give low values
# [52] = locus YNL183C, strain NPR1, hits give low values
# [53] = locus YNL207W, strain RIO2, hits give low values
# [54] = locus YNL222W, strain SSU72, hits give low values
# [55] = locus YNL307C, strain MCK1 (second series), hits give low values
# [56] = locus YOL078W, strain AVO1, hits give low values
# [57] = locus YOL136C, strain PFK27, hits give low values
# [58] = locus YOR061W, strain CKA2, hits give low values
# [59] = locus YOR119C, strain RIO1, hits give low values
# [60] = locus YOR231W, strain MKK1, hits give low values
# [61] = locus YOR329C, strain SCD5, hits give low values
# [62] = locus YPL031C, strain PHO85, hits give low values
# [63] = locus YPL153C, strain RAD53, hits give low values
# [64] = locus YPL204W, strain HRR25, hits give low values
# [65] = locus YPL209C, strain IPL1, hits give low values
# [66] = locus YPL256C, strain CLN2, hits give low values
# [67] = locus YPR025C, strain CCL1, hits give low values
# [68] = locus YPR106W, strain ISR1, hits give low values
# [69] = locus YPR111W, strain DBF20, hits give low values
# [70] = strain NNK1, hits give low values
# [71] = strain TSCII, hits give low values
smiles,measurement,setting,value
Cc1onc(-c2c(Cl)cccc2Cl)c1C(=O)NNc1c(Cl)cccc1Cl,normalized growth,[1],0.962
same,normalized growth,[2],0.978
same,normalized growth,[3],0.986
same,normalized growth,[4],0.977
same,normalized growth,[5],0.975
same,normalized growth,[6],0.977
same,normalized growth,[7],0.97
same,normalized growth,[8],0.976
same,normalized growth,[9],0.971
same,normalized growth,[10],0.978
same,normalized growth,[11],0.941
same,normalized growth,[12],0.99
same,normalized growth,[13],0.972
same,normalized growth,[14],0.982
same,normalized growth,[15],0.932
same,normalized growth,[16],0.961
same,normalized growth,[17],0.961
same,normalized growth,[18],0.974
same,normalized growth,[19],0.983
same,normalized growth,[20],0.98
same,normalized growth,[21],0.972
same,normalized growth,[22],0.97
same,normalized growth,[23],0.941
same,normalized growth,[24],0.998
same,normalized growth,[25],0.987
same,normalized growth,[26],0.794 (active)
same,normalized growth,[27],0.957
same,normalized growth,[28],1.01
same,normalized growth,[29],0.956
same,normalized growth,[30],0.977
same,normalized growth,[31],0.907
same,normalized growth,[32],0.923
same,normalized growth,[33],0.976
same,normalized growth,[34],0.988
same,normalized growth,[35],0.96
same,normalized growth,[36],0.957
same,normalized growth,[37],0.981
same,normalized growth,[38],0.941
same,normalized growth,[39],0.949
same,normalized growth,[40],0.986
same,normalized growth,[41],1.03
same,normalized growth,[42],0.827 (active)
same,normalized growth,[43],0.976
same,normalized growth,[44],0.967
same,normalized growth,[45],0.942
same,normalized growth,[46],0.976
same,normalized growth,[47],0.963
same,normalized growth,[48],0.967
same,normalized growth,[49],0.979
same,normalized growth,[50],0.988
same,normalized growth,[51],0.989
same,normalized growth,[52],1
same,normalized growth,[53],0.991
same,normalized growth,[54],0.977
same,normalized growth,[55],0.972
same,normalized growth,[56],0.982
same,normalized growth,[57],0.956
same,normalized growth,[58],0.974
same,normalized growth,[59],0.957
same,normalized growth,[60],0.927
same,normalized growth,[61],0.981
same,normalized growth,[62],0.937
same,normalized growth,[63],0.921
same,normalized growth,[64],0.945
same,normalized growth,[65],0.986
same,normalized growth,[66],0.858
same,normalized growth,[67],0.976
same,normalized growth,[68],0.96
same,normalized growth,[69],0.956
same,normalized growth,[70],0.986
same,normalized growth,[71],0.983
Cc1cc(NC(=O)c2c(-c3c(Cl)cccc3Cl)noc2C)c([N+](=O)[O-])cc1C,normalized growth,"locus YAL013W, strain DEP1, hits give low values",1.01
same,normalized growth,"locus YBR229C, strain ROT2, hits give low values",1.01
same,normalized growth,[8],1.08
same,normalized growth,"locus YDR150W, strain NUM1, hits give low values",1.03
same,normalized growth,"locus YEL061C, strain CIN8, hits give low values",1
same,normalized growth,"locus YGR078C, strain PAC10, hits give low values",1.04
same,normalized growth,"locus YGR229C, strain SMI1, hits give low values",0.975
same,normalized growth,[26],1.02
same,normalized growth,"locus YHR087W, strain rtc3, hits give low values",0.969
same,normalized growth,"locus YJR043C, strain POL32, hits give low values",1.02
same,normalized growth,"locus YJR075W, strain HOC1, hits give low values",1
same,normalized growth,"locus YLR039C, strain RIC1, hits give low values",1.04
same,normalized growth,"locus YLR058C, strain SHM2 (second series), hits give low values",0.983
same,normalized growth,"locus YLR085C, strain ARP6, hits give low values",0.999
same,normalized growth,"locus YLR262C, strain YPT6, hits give low values",0.967
same,normalized growth,"locus YML094W, strain GIM5, hits give low values",0.992
same,normalized growth,"locus YMR219W, strain ESC1, hits give low values",0.992
same,normalized growth,"locus YMR263W, strain SAP30, hits give low values",1.04
same,normalized growth,"locus YNL153C, strain GIM3, hits give low values",1.04
same,normalized growth,"locus YNL298W, strain CLA4 (second series), hits give low values",1.04
same,normalized growth,"locus YNL322C, strain KRE1, hits give low values",0.981
same,normalized growth,"locus YNR030W, strain Alg12, hits give low values",0.975
same,normalized growth,"locus YOL006C, strain TOP1, hits give low values",0.987
same,normalized growth,"locus YPL055C, strain LGE1, hits give low values",0.996
same,normalized growth,"locus YPL241C, strain CIN2, hits give low values",1.01
same,normalized growth,"locus YPR135W, strain CTF4, hits give low values",0.995
CC(C)(C)c1ccc(C(=O)NNc2c(Cl)cccc2Cl)cc1,normalized growth,[1],0.977
same,normalized growth,[2],0.952
same,normalized growth,[3],0.948
same,normalized growth,[4],0.97
same,normalized growth,[5],0.958
same,normalized growth,[6],0.973
same,normalized growth,[7],0.98
same,normalized growth,[8],0.985
same,normalized growth,[9],0.965
same,normalized growth,[10],0.968
same,normalized growth,[11],0.9
same,normalized growth,[12],0.974
same,normalized growth,[13],0.981
same,normalized growth,[14],0.986
same,normalized growth,[15],0.948
same,normalized growth,[16],0.904
same,normalized growth,[17],0.939
same,normalized growth,[18],0.975
same,normalized growth,[19],0.978
same,normalized growth,[20],0.974
same,normalized growth,[21],0.933
same,normalized growth,[22],0.973
same,normalized growth,[23],0.918
same,normalized growth,[24],0.946
same,normalized growth,[25],0.894
same,normalized growth,[26],0.864
same,normalized growth,[27],0.885
same,normalized growth,[28],0.974
same,normalized growth,[29],0.86
same,normalized growth,[30],0.974
same,normalized growth,[31],0.898
same,normalized growth,[32],0.878
same,normalized growth,[33],0.88
same,normalized growth,[34],0.966
same,normalized growth,[35],0.868
same,normalized growth,[36],0.959
same,normalized growth,[37],0.954
same,normalized growth,[38],0.892
same,normalized growth,[39],0.89
same,normalized growth,[40],0.974
same,normalized growth,[41],1.01
same,normalized growth,[42],0.726 (active)
same,normalized growth,[43],0.89
same,normalized growth,[44],0.893
same,normalized growth,[45],0.862
same,normalized growth,[46],0.971
same,normalized growth,[47],0.888
same,normalized growth,[48],0.971
same,normalized growth,[49],0.978
same,normalized growth,[50],0.889
same,normalized growth,[51],0.981
same,normalized growth,[52],0.887
same,normalized growth,[53],0.974
same,normalized growth,[54],0.969
same,normalized growth,[55],0.902
same,normalized growth,[56],0.967
same,normalized growth,[57],0.85
same,normalized growth,[58],0.874
same,normalized growth,[59],0.985
same,normalized growth,[60],0.832
same,normalized growth,[61],0.981
same,normalized growth,[62],0.935
same,normalized growth,[63],0.92
same,normalized growth,[64],0.947
same,normalized growth,[65],0.968
same,normalized growth,[66],0.834 (active)
same,normalized growth,[67],0.962
same,normalized growth,[68],0.944
same,normalized growth,[69],0.995
same,normalized growth,[70],0.943
same,normalized growth,[71],0.972
